# Screening results deposited in PubChem BioAssay by Sanford-Burnham Center for Chemical Genomics.
# tim10-1 inh = tim10-1 yeast growth inhibition | S. cerevisiae tim10-1 ts strain growth, BacTiter-Glo, 24 h | inhibition, % at 20 µM | 330,000 tested, 2.2% active | AID 463190;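 active means inhibition of at least 40%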;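 further: mutant grown at 25 °C; 0% = DMSO wells with yeast and 100% = wells holding no yeast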
# TIM10 inh = TIM10 yeast growth inhibition; AID 463195; 330,000 tested, 1.4% active; S. cerevisiae TIM10 strain growth, BacTiter-Glo luminescence, 24 h; inhibition, % at 10 µM;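 active means inhibition of 40% or more at the single tested concentration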;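 further: wild-type TIM10 isogenic control strain grown at permissive 25 °C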
# NALP1 yeast inh = blocks the NALP1 inflammasome reconstituted in yeast. 280,000 tested, 0.61% active. S. cerevisiae NALP1/ASC/caspase-1 growth, X-gal OD620, 72 h. inhibition, % at 10 µM; in the data active means inhibition mostly above about 24%, no sharp cut-off; inactive means mostly below about 32%
# NLRP3 yeast inh = inhibitors of NALP3 inflammasome in yeast; AID 2825; 330,000 tested, 0.39% active; Yeast reconstituted NLRP3/ASC/caspase-1, beta-gal luminescence, 24 h; inhibition, % at 10 µM;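 active means inhibition of 50% or more; inactive means inhibition below 50%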;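 further: plate controls were induced DMSO wells for no effect and uninduced yeast grown without galactose for full effect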
# tim23-1 inh = tim23-1 yeast growth inhibition | 330,000 tested, 1.3% active | inhibition, % at 20 µM | S. cerevisiae tim23-1 growth, BacTiter-Glo luminescence, 24 h;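 active means growth inhibition of the mutant yeast at or above 50%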;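 further: temperature-sensitive mutant grown at 25 °C; plate controls were DMSO-treated mutant yeast for no effect and medium wells lacking yeast for full effect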
# tim10-1 confirm = confirmation of tim10-1 mutant yeast growth inhibitors. 7,400 tested, 56% active. S. cerevisiae tim10-1 ts strain growth, BacTiter-Glo, 24 h. shares compounds with tim10-1 inh. inhibition, % at 20 µM;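 active means inhibition of yeast growth at or above a set limit in either of two repeat tests at 20 µM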;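 further: tim10-1 mutant grown at permissive 25 °C to find synthetic lethal compounds; 0% = DMSO yeast wells and 100% = medium wells without yeast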
# TIM10 conf = confirmation of TIM10 yeast growth inhibitors. 4,600 tested, 63% active. S. cerevisiae tim10 strain growth, BacTiter-Glo luminescence, 24 h. shares compounds with TIM10 inh. inhibition, % at 10 µM;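 active means inhibition of yeast growth at or above a set limit in either of two replicates at 10 µM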;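 further: this counterscreen used the strain with wild-type TIM10; 0% = yeast with DMSO and 100% = medium wells lacking yeast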
# tim23-1 conf = confirmation of tim23-1 mutant yeast growth inhibitors | shares compounds with tim23-1 inh | S. cerevisiae tim23-1 growth, BacTiter-Glo luminescence, 24 h | inhibition, % at 20 µM | 4,400 tested, 83% active | AID 463218;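 active means inhibition above about 39% in either of two replicate wells at 20 µM, limit read from the data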;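 further: temperature-sensitive tim23-1 mutant grown at 25 °C; 0% = DMSO wells with yeast and 100% = medium wells without yeast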
# Numbers without * were called inactive; / = no result given. Shown are actives, neighbours in structure and some others; about 4% of the full set was active somewhere.
SMILES,tim10-1 inh,TIM10 inh,NALP1 yeast inh,NLRP3 yeast inh,tim23-1 inh,tim10-1 confirm,TIM10 conf,others
COc1ccc(-c2sc(NC(C)=O)nc2-c2ccccc2)cc1,28,35,28,9,33,/,/,
Cc1c(C(=O)c2ccc(F)cc2F)c2ccccn2c1CCC#N,27,15,8,30,18,/,/,
COc1ccccc1Nc1nnc(SCC(=O)NC2CC2)s1,7,9,/,-7,11,/,/,
Cc1ccc(Cl)c2sc(NC(=O)C3=COCCO3)nc12,61*,42*,10,3,72*,51*,41*,tim23-1 conf=54*
O=C(COc1ccc(Cl)cc1)NCc1n[nH]c(=O)c2ccccc12,15,16,/,8,7,/,/,
Cc1ccnc(N2C(=O)c3cccc4c([N+](=O)[O-])ccc(c34)C2=O)c1,90*,90*,16,19,74*,90*,97*,tim23-1 conf=78*
Cc1ccnc(SCCn2c(N3CC(C)OC(C)C3)nc3c2c(=O)n(C)c(=O)n3C)n1 (stereo not given),13,10,-2,3,9,/,/,
CC(=O)N(C(C)=O)N1C(=O)/C(=C/c2ccc(Cl)cc2)SC1=S,64*,57*,-20,-10,75*,58*,80*,tim23-1 conf=39*
O=C(COc1ccccc1)NC(=S)Nc1cccc2cc(O)ccc12,2,0,13,36,14,/,/,
Cc1noc(C)c1COC(=O)c1csc2c1CCCC2,1,-12,/,29,12,/,/,
COc1ccc(Cl)cc1NC(=O)C1CC(c2c(F)cccc2Cl)=NO1 (stereo not given),80*,65*,10,20,65*,76*,72*,tim23-1 conf=85*
Cc1cc(C)n2nc(SCC(=O)NC(=O)c3ccccc3)nc2n1,4,-7,/,11,12,/,/,
CCC(C)Nc1nc(N)c([N+](=O)[O-])c(Nc2ccccc2OC)n1 (stereo not given),43*,23,-11,-7,53*,17,/,tim23-1 conf=49*
COCCNC(=O)/C(C#N)=C/c1ccccc1Br,72*,76*,6,16,79*,74*,68*,tim23-1 conf=77*
COc1c(O)c(O)c2oc(-c3ccccc3)cc(=O)c2c1OC,50*,40*,-13,42,59*,33*,31*,tim23-1 conf=56*
Nc1cc(C(F)(F)F)ccc1-n1cccc1,7,-1,2,21,7,/,/,
Cn1c(O)c(/C=C2\C=NN=C2c2ccccc2)sc1=S,57*,42*,4,24,65*,42*,42*,tim23-1 conf=57*
COc1cc(/C=C2\SC(c3ccc(C)cc3)=NC2=O)cc(OC)c1O,54*,44*,34,6,53*,38*,40*,tim23-1 conf=49*
COc1ccc(-n2cccc2/C=C/[N+](=O)[O-])cc1,62*,59*,114*,7,83*,53*,-9,tim23-1 conf=73*
Cc1ccc(/C(N)=N/OC(=O)CCC2CCCC2)cc1,58*,63*,-5,14,72*,46*,75*,tim23-1 conf=55*
CN(C(=O)c1cnccn1)c1c(N)n(Cc2ccccc2)c(=O)[nH]c1=O,-2,-7,/,20,8,/,/,
Cc1cccc(NC(=O)/C(C#N)=C\c2cccnc2)c1,67*,66*,47,21,79*,56*,59*,tim23-1 conf=78*
CCCCS(=O)(=O)/C=C\C=C/S(=O)(=O)CCCC,70*,59*,126*,5,43,42*,61*,
COc1cc(OC)cc(C(=O)Nc2ccc(-n3cnnn3)c(C)c2)c1,7,6,4,-9,5,/,/,
O=S(=O)(c1ccc2nc(Nc3ccccc3)ccc2c1)N1CCCCC1,50*,23,12,-13,50*,30,/,tim23-1 conf=42*
SMILES,tim10-1 inh,TIM10 inh,NALP1 yeast inh,NLRP3 yeast inh,tim23-1 inh,tim10-1 confirm,TIM10 conf,others
O=C1CS(=O)(=O)N(Cc2ccccc2F)c2ccc(Br)cc21,41*,32,/,/,72*,47*,/,tim23-1 conf=61*
COc1ccc(/C=C/C(=O)NC2CC3CCC2C3)cc1 (stereo not given),5,4,6,11,25,/,/,
O=[N+]([O-])c1ccc(/C=C2\CCC(C3=CCCC3)=C2N2CCOCC2)cc1,52*,36,24,-16,53*,61*,/,tim23-1 conf=52*
O=C1NN=C(c2ccc(Cl)cc2)CC1c1cccc(Cl)c1 (stereo not given),41*,7,-4,10,56*,27,/,tim23-1 conf=54*
FC(F)(F)c1cccc(-n2cc(-c3ccccc3)[nH]c2=S)c1,48*,35,-38,27,56*,35*,/,tim23-1 conf=50*
CC1CC(C)(C)NC(=S)N1CCC(=O)NCc1ccc(Cl)cc1 (stereo not given),7,4,-13,17,10,/,/,
CC(C)N1C2OC(C3OC4C(O3)N(C(C)C)S(=O)(=O)N4C(C)C)OC2N(C(C)C)S1(=O)=O (stereo not given),60*,89*,-3,1,55*,71*,88*,tim23-1 conf=29
Cc1cccc2c1c1ccc3c(c1n2C)C(=O)C=CC3=O,/,/,3,/,/,/,/,
Cc1ccc(S(=O)(=O)Nc2cccc3c2CCCC3)cc1,20,9,18,22,38,/,/,
CCN1C(=O)/C(=C\C(=O)c2cccs2)c2cc(Br)ccc21,49*,74*,2,20,72*,34*,65*,tim23-1 conf=25
CC(=O)Oc1ccc2c(=O)c(-c3nc4ccccc4s3)coc2c1,69*,86*,28*,18,65*,24,49*,tim23-1 conf=72*
c1ccc2c(c1)OCCc1c-2[nH]c2ccccc12,46*,20,11,15,61*,42*,/,tim23-1 conf=58*
CCOC(=O)Cc1csc(NC(=O)Cc2ccc(Cl)cc2)n1,16,3,2,26,28,/,/,
CC(C)C(NC(=O)c1c(F)cccc1F)C(=O)NC1CC(C)(C)NC(C)(C)C1 (stereo not given),-8,14,4,-1,15,/,/,
OCCCNc1nc(-c2ccc(Cl)cc2)nc2ccccc12,43*,34,2,17,60*,27,/,tim23-1 conf=31
CCCCn1c(=O)c(CCC(=O)OCC(=O)NC(=O)NCCOC)nc2ccccc21,-10,7,-7,10,8,/,/,
CCN(CC)CCOc1c(Br)ccc2c1sc1nc3n(c(=O)c12)CCC3,35,11,9,16,-6,/,/,
CC1CCCN(CC(O)COc2ccc(S(=O)(=O)N3CCCC3)cc2[N+](=O)[O-])C1 (stereo not given),-15,-1,/,9,-9,/,/,
O=C(/C(=C/O)N=Nc1ccccc1)c1ccc(Cl)cc1,65*,58*,26*,8,79*,49*,56*,tim23-1 conf=39*
